This test relates to HL-60(TB) leukemia. Briefly: NCI-60 one-dose screen, 48 h (100 = growth as untreated, 0 = no growth, -100 = all killed). The note with it: 10 µM unless noted.

The panel holds about 83,000 compounds, 20% with a hit somewhere; the sample as a whole holds those more often.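 Single-concentration screen, 48 h exposure, 96-well plates. Endpoint: percent growth. Below 10 = active.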 Values without a mark were called inactive. Active and inactive are the calls of the source.

Consider `CN1CCN(Cc2ccc(NC(=O)c3cncc(C#Cc4ccc(N)nc4)c3)cc2C(F)(F)F)CC1`, for which the growth is -38.5% (active).

In the case of `Cc1cc(Nc2cc(N3CCN(C)CC3)nc(/C=C/c3ccccc3)n2)n[nH]1`, the growth is -29.7% (active).

On to `O=C(O)CS(=O)c1ccc(Cl)cc1` (centres undefined), for which the growth was 86.2%.

Take `COc1ccc(Nc2nccc(Nc3ccc4[nH]ncc4c3)n2)cc1`: the growth was 59.6%.

Turning to `CC1(C)C(O)NC(Cl)=C(C#N)C1(C#N)C#N` (centres undefined), the growth is 114%.

For the compound `NC(=O)CCC(C(=O)O)N1C(=O)c2ccc(O)cc2C1=O` (centres undefined), the growth is 134%.

`O=C1c2ccccc2C(=O)c2sc(Nc3cccc(Cl)c3)nc21`: the growth is -18.7% (active).

For `O=C1NC(=O)/C(=C/c2ccc3nccc(-c4ccncc4)c3c2)S1`, the growth is -32.1% (active).

Turning to `O=C(CSc1nnc(-c2ccc(Cl)cc2)o1)Nc1ccc(C(=O)/C=C/c2ccc(Cl)cc2)cc1`, the growth is 84.4%.

For `COc1ccc(C(=O)C2C(C#N)C(C#N)C3c4ccccc4C=CN23)cc1` (centres undefined), the growth is 94.7%.

On to `O=C1CCC(C(=O)NCCNCCNC(=O)C2CCC(=O)N2)N1` (centres undefined), for which the growth was 89.2%.

Consider `CCOC(=O)c1sc(-c2ccc(OS(=O)(=O)c3ccccc3[N+](=O)[O-])c(C=O)c2)nc1C`, for which the growth was 73.3%.

For the compound `C/C(=N\NC(=O)Cn1c(-c2ccc(S(C)(=O)=O)cc2)nc2ccccc21)c1ccc(Cl)cc1`, the growth was 74.8%.

Turning to `O=C1C=C(Nc2ccc([N+](=O)[O-])cc2)c2ccccc2C1=O`, the growth was 3.59% (active).

Consider `COc1ccc(C(=O)OC2C(OC3C(O)COC(O[C@H]4C[C@H]5[C@@H]6CC=C7C[C@@H](O)CC[C@]7(C)[C@H]6CC[C@]5(C)[C@H]4[C@H](C)C(=O)CCC(C)C)C3OC(C)=O)OCC(O)C2O)cc1` (some centres undefined), for which the growth was -40.7% (active).

In the case of `O=C(CN1C(=O)S/C(=C\C(Cl)=C\c2ccccc2)C1=O)NC1C=CS(=O)(=O)C1` (centres undefined), the growth was -5.2% (active).

On to `Nc1ccc(Br)cn1`, for which the growth was 75.5%.

`CCCOc1ccc2c(c1)CC[C@@H]1[C@@H]2CC[C@@]2(C)[C@H]1CC[C@]2(C)O`: the growth is 78.8%.

As for `O=c1oc2cc(OS(=O)(=O)c3ccccc3)ccc2c2c1CCCCC2`, the growth was 18.6%.

As to `O=C1OC(c2ccc(Cl)c(Cl)c2)=C/C1=C/c1cccc([N+](=O)[O-])c1`, the growth was 103%.

For the compound `COc1ccc(C[C@H](N)C(=O)N[C@@H]2[C@@H](CO)OC(n3cnc4c(N(C)C)ncnc43)[C@@H]2O)cc1` (some centres undefined), the growth was -29.9% (active).

Take `Cc1cc(Cc2cc(C)c(O)c(C)c2)cc(C)c1O`: the growth was 15.6%.

In the case of `O=[N+]([O-])c1ccc(-c2ncc(-c3ccc(Br)cc3)o2)cc1`, the growth was 76.6%.

With `COc1cc(C2CC(=O)Nc3c2c(C)nn3-c2nc3ccccc3[nH]2)cc(OC)c1O` (centres undefined), the growth was 43.7%.

For `Cc1c(O)c(=O)n(-c2ccccc2)n1C`, the growth was 119%.

With `C[N+]1(CCc2ccccc2)CCC(CCC2CC[N+](C)(CCc3ccccc3)CC2)CC1` (centres undefined), the growth was 105%.

For the compound `C/C(=C\c1cnc(C)s1)[C@@H]1C[C@@H]2O[C@@H]2CCC[C@H](C)[C@H](O)[C@@H](C)C(=O)C(C)(C)[C@@H](O)CC(=O)O1`, the growth was 0.639% (active).

In the case of `CCNc1cc2c(cc1Br)-c1ccccc1C2=O`, the growth was 110%.

Regarding `OCCN1CCCCCCC1`, the growth was 102%.

For the compound `Cc1ccc(-c2nc(SCC(=O)Nc3nc(-c4ccc(Cl)cc4)cs3)[nH]c(=O)c2C#N)cc1`, the growth was 111%.

In the case of `Cn1cc(-c2csc(-c3c[nH]c4ncccc34)n2)c2cc(F)cnc21`, the growth is 79.8%.

For the compound `CN1CC=C(c2cc(NC(=O)Nc3ccc(Oc4ccnc(NC(=O)C5CC5)c4)c(F)c3)cc(C(F)(F)F)c2)CC1`, the growth is -18.3% (active).

As for `O=C1CC(c2ccc(Cl)cc2)c2ncn(-c3cccc(Cl)c3)c2N1` (centres undefined), the growth was -4.87% (active).

For `C#C[C@]1(O)CC[C@H]2[C@@H]3CC=C4c5nc(Nc6ccccc6[N+](=O)[O-])sc5CC[C@]4(C)[C@H]3CC[C@@]21C`, the growth was 77.7%.

For the compound `O=C(CC(C(=O)c1ccccc1)N1CCOCC1)c1ccccc1` (centres undefined), the growth is 55.4%.

Consider `CC(C)CCSc1nc(-c2ccc(F)cc2)c(C#N)c(N2CCCCC2)n1`, for which the growth is 73.1%.

Turning to `Cc1ccc(/C=C(\C#N)n2nnc3cc(Cl)c(Cl)cc32)cc1`, the growth is 1.4% (active).

For `Cn1cnc([N+](=O)[O-])c1Sc1nnc(-c2ccccc2)c(-c2ccccc2)n1`, the growth is 104%.

Consider `O=C1c2ccc3c4c(ccc(c24)C(=O)N1CCCNCc1ccccc1Cl)C(=O)N(CCCNCc1ccccc1Cl)C3=O`, for which the growth is -55.9% (active).

For the origin of these results see PubChem BioAssay (NCI).
